Laboratory results taken from PubChem BioAssay (NCATS).
Records with an inconclusive call do not appear. Calls of active or inactive are those of the source. Calls come from the whole dose curve; as a rule, active = well fitted curve in the direction sought with a large enough effect; inconclusive = small, poorly fitted or top-dose-only effect, or another doubt; inactive = no such curve, though single readings can be large; an effect the other way counts as inactive or inconclusive.

test: qHTS for Inhibitors of Plasmodium falciparum (GB4) proliferation (AID 504315); note: nearly all actives have a fitted effect of over 50% in size; details: P. falciparum GB4 in erythrocytes, SYBR Green DNA, 72 h; series mostly up to 6.7 µM
Procedure, shortened: (§1)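 Parasite growth measured as SYBR Green DNA fluorescence (ex 485, em 535 nm) after overnight lysis following 72 h culture at 37 °C, 0.3% parasitemia, 2.5% hematocrit. Values normalized against DMSO and 0.29 uM artemisinin controls, with plate-stack correction.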

Potency, inactive:
COCCN1C(=O)NC(c2ccc(Br)cc2)C(C(C)=O)=C1C (configuration not stated), COC(=O)C1=NOC2(C=C(Br)C(OC)=C(Br)C2=O)C1 (configuration not stated), COc1ccc(N2C=C3C(=O)C(C)(OC(=O)C4CCCC4)C(=O)C=C3C=C2c2ccsc2)cc1 (configuration not stated), COC(=O)C(C(C)=O)C(=O)C(Cc1ccccc1)NC(=O)OCc1ccccc1 (configuration not stated), COC(=O)CC=C[C@@H](C)[C@@H](C=NOC[C@@H](O)COCc1ccco1)NS(=O)(=O)c1ccc(C)cc1, COC(=O)CC=C[C@@H](C)[C@@H](C=NOC[C@@H](O)COCc1ccco1)OC

test: qHTS for Inhibitors of Plasmodium falciparum (HB3) proliferation (AID 504318); note: nearly all actives have a fitted effect of over 60% in size; details: P. falciparum HB3 in erythrocytes, SYBR Green DNA, 72 h; series mostly up to 7.21 µM
Procedure, shortened: as §1

Potency, inactive:
CCN1C(=NCCCCO)NC(c2cccc(C(F)(F)F)c2)C(C(=O)OC)=C1C (configuration not stated), C#CCN1C(=O)CC[C@@]23C1=NC(C(=O)OC)=C(C(=O)OC)[C@@H]2N(CC=C(C)C)c1ccccc13, CCCCCCCC1=Cc2ccc(F)cc2C(C(C(C)=O)C(=O)OC)N1C(=O)OC (configuration not stated), O=C1[C@H]2[C@@H]3[C@@H](O)[C@H](O)CC(=NOCc4ccccc4)[C@H]3CC[C@H]2C(=O)N1C1CCCCC1, Cc1ccc2[nH]c3nc(CCCn4ccnc4-c4ccccc4)nnc3c2c1, COC(=O)N[C@H](C[N+](=O)[O-])c1cccc(C)c1, CC=COC(=O)N[C@@H](c1ccccc1)[C@]1(C(=O)OCC)CCCC1=O, C[C@@H]1C=CCC(=O)N[C@@H](c2ccccc2)[C@H](C)C=CCC(=O)N[C@@H]1c1ccccc1, COC(=O)C1(C(=O)OC)C[C@@H]2CON=C2[C@@H]1c1ccccc1, COC(=O)C1=C(C)N(Cc2ccccc2)C(=NCCc2ccccn2)NC1c1cccc(C(F)(F)F)c1 (configuration not stated), COCC(=O)C(C(=O)OC)[C@H](CCc1ccccc1)NC(=O)OC (some centres not stated), COc1ccc2c(c1)O[C@H](c1ccc3c(c1)OCO3)[C@@H](OC(=O)NCc1ccc3c(c1)OCO3)C2=O, COCCN1C(=O)NC(c2ccc(Br)cc2)C(C(C)=O)=C1C (configuration not stated), COC(=O)C1=NOC2(C=C(Br)C(OC)=C(Br)C2=O)C1 (configuration not stated), COC(=O)C(C(C)=O)C(=O)C(Cc1ccccc1)NC(=O)OCc1ccccc1 (configuration not stated), COC(=O)CC=C[C@@H](C)[C@@H](C=NOC[C@@H](O)COCc1ccco1)OC
